ELG1 genotoxic = qHTS screen for small molecules that induce genotoxicity in human embryonic kidney (HEK293T) cells expressing luciferase-tagged ELG1; HEK293T ELG1-luciferase reporter, luminescence, 16 h; Potency, µM (doses to about 46 µM), actives largely listed as activators; 330,000 tested, 1.3% active; also: nearly all actives have a fitted effect of over 60% in size
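ELG1-luciferase HEK293T cells, 2,000/well; compound pinned in; 16 hr, 37 °C, 5% CO2; ONE-Glo, 30 min RT; luminescence on CCD imager.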
NPC1 prom act = qHTS Assay for NPC1 Promoter Activators. Huh7 NPC1 promoter luciferase reporter, 24 h. Potency, µM (top dose mostly 9.22 µM), hits mostly activators. 320,000 tested, 2.4% active; also: nearly all actives have a fitted effect of over 60% in size
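Luciferase expression driven by the NPC1 promoter was measured in stably transfected Huh7 cells after a 24 h compound incubation, using a luciferase reagent and a luminescence read.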
FLuc counter = qHTS profiling assay for firefly luciferase inhibitor/activator using purifed enzyme and Km concentrations of substrates (counterscreen for miR-21 project); Luciferin 4-monooxygenase (Photinus pyralis), P08659; purified FLuc, Km substrates, luminescence inhibition; Potency, µM (highest dose often 57.5 µM), hits mostly inhibitors; 360,000 tested, 6.9% active; also: nearly all actives have a fitted effect of over 55% in size
Target sequence (P08659 whole entry, looked up): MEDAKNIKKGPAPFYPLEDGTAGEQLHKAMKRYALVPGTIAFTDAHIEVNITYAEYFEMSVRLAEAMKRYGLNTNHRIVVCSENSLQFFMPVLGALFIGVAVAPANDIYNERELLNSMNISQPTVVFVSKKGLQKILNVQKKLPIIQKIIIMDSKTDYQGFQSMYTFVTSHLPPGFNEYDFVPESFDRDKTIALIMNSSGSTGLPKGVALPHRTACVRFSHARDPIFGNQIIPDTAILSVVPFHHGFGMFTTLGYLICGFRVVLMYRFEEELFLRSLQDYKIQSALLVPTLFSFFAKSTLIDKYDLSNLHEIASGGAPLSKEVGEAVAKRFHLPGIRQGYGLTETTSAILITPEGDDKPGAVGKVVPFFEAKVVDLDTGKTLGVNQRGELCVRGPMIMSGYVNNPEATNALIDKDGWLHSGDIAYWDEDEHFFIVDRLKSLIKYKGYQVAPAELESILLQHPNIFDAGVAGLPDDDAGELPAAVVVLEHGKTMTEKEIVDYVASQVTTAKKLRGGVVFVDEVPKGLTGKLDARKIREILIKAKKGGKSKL
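Purified P. pyralis luciferase (10nM final) with 10uM D-luciferin and 10uM ATP (Km levels) in 50mM Tris acetate pH 7.5, 10mM Mg acetate, 0.01% Tween-20, 0.05% BSA; qHTS 6-point titration, ~60 µM downward; luminescence read.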
SMN2 splice enh = qHTS Assay for Enhancers of SMN2 Splice Variant Expression | 210,000 tested, 2.8% active | Potency, µM (series often up to 46.1 µM), usual class: activators | HEK293 SMN2-luciferase splicing reporter, luminescence, 30-36 h; also: nearly all actives have a fitted effect of over 55% in size
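HEK293 cells carry an SMN2 […]–luciferase reporter in which exon 7 inclusion puts luciferase in frame. Cells were plated 10-12 h before compound addition, then incubated 30-36 h at 37C. ONE-Glo luminescence was read; sodium butyrate at 4.5 mM final served as control.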
Rab9 prom act = qHTS Assay for Rab9 Promoter Activators; Huh7 Rab9 promoter-luciferase reporter, luminescence, 24 h; Potency, µM (doses to about 9.22 µM), most hits filed as activators; 320,000 tested, 2.8% active; AID 485297, 2010; also: nearly all actives have a fitted effect of over 60% in size
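Cell-based reporter: Huh7 stable for Rab9 promoter-driven luciferase, plated in reduced-serum medium with 10% FBS at 1500 cells/well, compound-treated 24 h at 37 °C, luminescence read after 10 min reagent.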
ELG1 repair inh = qHTS screen for small molecules that inhibit ELG1-dependent DNA repair in human embryonic kidney (HEK293T) cells expressing luciferase-tagged ELG1; HEK293T ELG1-luciferase reporter, luminescence, 16 h; DNA damage induced by 5-fluorouridine; Potency, µM (top dose mostly 46.1 µM), most hits filed as inhibitors; 330,000 tested, 2.3% active; also: nearly all actives have a fitted effect of over 55% in size
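HEK293T cells expressing luciferase-tagged ELG1 (2,000/well) received 5-Fluorouridine plus compound or DMSO for 16 hr at 37 °C. Luciferase was read by ONE-Glo luminescence after 30 min at room temperature.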
Hits are given with their value; 0 = inactive; ? = inconclusive; - = no result given. Hits are enriched below; roughly 9.3% of the tested compounds scored in any of these assays. Calls follow the shape of the dose curve; as a rule, active = well fitted curve in the direction sought with a large enough effect; inconclusive = small, poorly fitted or top-dose-only effect, or another doubt; inactive = no such curve, though single readings can be large; an effect the other way counts as inactive or inconclusive.

SMILES | ELG1 genotoxic | NPC1 prom act | FLuc counter | SMN2 splice enh | Rab9 prom act | ELG1 repair inh
Cc1ccc2[nH]c(=O)c3cc(C(=O)N4CCN(c5ccccc5)CC4)sc3c2c1 | - | - | 0 | 0 | - | -
COCCNC(=O)CN(c1ccc(C)cc1)S(=O)(=O)c1ccc(SC)cc1 | 0 | 0 | 0 | 0 | 0 | 0
CC(C(=O)Nc1nncs1)N1C(=O)C2C3C=CC(C3)C2C1=O (stereo unspecified) | 0 | 0 | 0 | 0 | 0 | 0
CC(=O)Nc1ccc(NC(=O)CSc2nnc(NC(=O)c3ccc(Br)o3)s2)cc1 | 0 | 0 | 2.13µM | - | 0 | 0
Cc1[nH]c2ccc(C(=O)N3CCCC3)cc2c1C | 0 | 0 | 0 | - | 0 | ?
Clc1ccc(-c2csc(N/N=C/c3cccnc3)n2)c(Cl)c1 | 0 | 0 | 0 | 0 | 0 | 0
C/C(=N\NC(=O)C(=O)Nc1cccc(C(F)(F)F)c1)c1ccc(Cl)s1 | 0 | 0 | 0 | 0 | 0 | 0
CCN(C(=O)COC(=O)C1CC1)c1c(N)n(Cc2ccccc2)c(=O)[nH]c1=O | 0 | 0 | 0 | - | 0 | 0
O=C1Nc2ccccc2C12Nc1ccccc1-c1nc3ccccc3n12 (stereo unspecified) | 0 | 0 | 0 | 0 | 0 | 15µM
Cc1cccc(-c2nnn3c2nc(NCc2ccc4c(c2)OCO4)c2ccccc23)c1 | - | - | 0 | 0 | - | -
COC(=O)c1sccc1NC(=S)Nc1ccc(F)cc1F | 0 | 0 | 0 | 0 | 0 | 0
Cc1cc(-c2ccccc2)n(-c2ccc(C(=O)N3CCN(c4ncccn4)CC3)cc2)n1 | 0 | 0 | 0 | 0 | 0 | 6.5µM
CC1CCCCN1Cc1ccc(N(C)C)cc1 (stereo unspecified) | 0 | 0 | 0 | - | 0 | 0
COc1ccc(S(=O)(=O)Nc2cccc(-c3ccc(N4CCCCCC4)nn3)c2)cc1OC | 0 | 0 | 6µM | - | 0 | 0
CC1CCC(NC(=O)c2ccc3c(c2)OCO3)CC1 (stereo unspecified) | 0.46µM | 0.32µM | 2.7µM | - | 0.45µM | ?
O=C(Nc1ccccc1Cl)c1ccc2ccccc2c1 | 0 | 0 | 0 | - | 0 | 0
O=C(Nc1cccc(S(=O)(=O)N2CCCCC2)c1)c1ccc(S(=O)(=O)C(F)F)cc1 | 0 | 0 | 0 | 0 | 0 | 21µM
O=[N+]([O-])c1cccc(-c2ccc(SCc3cccnc3)nn2)c1 | 0 | 0 | ? | 0 | ? | 0
Clc1ccc(CONc2ncnc3nonc23)c(Cl)c1 | 0 | ? | ? | ? | 3.5µM | ?
O=C(COc1ccc(F)cc1F)Nc1cccnc1 | 0 | 0 | 0 | - | 0 | ?
CCNC(=S)/N=C(\N)Nc1nc(C)c2cc(C)ccc2n1 | ? | 3.5µM | 6µM | - | 2.8µM | ?
Cn1c(N)c(C(=O)COC(=O)C2CCCN2C(=O)c2cccs2)c(=O)n(C)c1=O (stereo unspecified) | 0 | 0 | 0 | 0 | 0 | ?
O=C1C=CC(=O)N1CCCCCCN1C(=O)C=CC1=O | 0 | 0 | ? | 0 | 0 | 23µM
CCOC(=O)[C@H]1[C@H]2COc3ccc(Br)cc3[C@H]2N2C(=O)CNC(=O)[C@@]12C | 0 | 0 | 0 | - | 0 | 0
COc1ccc([C@@H]2CC(=O)c3c(O)cc(O[C@H]4O[C@@H](CO[C@H]5O[C@@H](C)[C@@H](O)[C@@H](O)[C@@H]5O)[C@@H](O)[C@@H](O)[C@@H]4O)cc3O2)cc1O | - | - | - | 0 | - | -
S=c1[nH]c2cc(-c3ccccc3)ccc2o1 | 0 | 0 | 21µM | - | 0 | ?
Cc1nn(-c2ccccc2)c(Cl)c1C(=O)OCC(=O)N(C)c1c(N)n(Cc2ccccc2)c(=O)[nH]c1=O | 0 | 0 | 0 | - | 0 | 0
COc1ccc2occ(C(=O)c3ccccc3)c2c1 | ? | 0 | 13µM | ? | ? | ?
CC(C)(C)c1cc(=O)[nH]c(SCc2ccccc2)n1 | 0 | 0 | ? | 0 | 0 | 0
Cc1csc(NC(=O)c2sc3nc(-c4cccs4)ccc3c2N)n1 | ? | 0 | 3.8µM | 0 | 0 | ?

Source: PubChem (National Center for Advancing Translational Sciences (NCATS))
